# According to PubChem BioAssay AID1851 (National Center for Advancing Translational Sciences (NCATS), 2009):
# Hit rate of the full screen: of about 16,000 compounds, about 2,600 (16%) were called active. Another 20% or so got no clear call; they are omitted. These entries were drawn from the full list. Values without a mark were called inactive. Calls follow the shape of the dose curve; as a rule, active = well fitted curve in the direction sought with a large enough effect; inconclusive = small, poorly fitted or top-dose-only effect, or effect the other way; inactive = no such curve, though single readings can be large or run the other way. Square brackets hold non-standard residues; d marks the D form. Peptide text beside a SMILES is read from it.
# Molecular target: Cytochrome P450 2D6 (Homo sapiens) (UniProt P10635)
# Sequence (P10635 whole entry, looked up): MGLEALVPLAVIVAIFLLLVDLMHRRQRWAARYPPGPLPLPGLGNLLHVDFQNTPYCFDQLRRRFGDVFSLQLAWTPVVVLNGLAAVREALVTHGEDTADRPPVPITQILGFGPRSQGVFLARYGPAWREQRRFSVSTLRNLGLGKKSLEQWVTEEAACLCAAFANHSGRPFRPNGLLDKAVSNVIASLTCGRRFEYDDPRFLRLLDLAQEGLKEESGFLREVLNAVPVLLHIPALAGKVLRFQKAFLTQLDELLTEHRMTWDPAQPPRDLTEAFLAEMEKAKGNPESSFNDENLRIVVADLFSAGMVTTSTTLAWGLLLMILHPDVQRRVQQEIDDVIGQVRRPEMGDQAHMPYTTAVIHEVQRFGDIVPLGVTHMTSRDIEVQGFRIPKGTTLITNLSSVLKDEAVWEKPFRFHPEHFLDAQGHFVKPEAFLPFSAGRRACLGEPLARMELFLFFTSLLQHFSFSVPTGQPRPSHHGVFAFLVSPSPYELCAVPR
# Test: Cytochrome panel assay with activity outcomes
# Settings: recombinant CYP, pro-luciferin dealkylation, luminescence, p450-cyp2d6; series mostly up to 57.1 µM
# % is scaled to controls: 0 for no effect and ±100 for the full control effect.
Compound,AC50,"activity, negative = inhibition"
Cc1nc(SCC(=O)NCCc2ccccc2)c2oc3ccccc3c2n1,inactive,–
CCCc1nnc(NC(=O)c2cccs2)s1,inactive,–
O=C(CS(=O)c1cccc(Cl)c1)Nc1ccccc1Cl (centres undefined),inactive,–
Cc1cccc(C(=O)NCN2CCN(c3ccccc3C#N)CC2)c1,inactive,–
CCOc1ccccc1NC(=O)C1=C(C)NC(=O)NC1c1cccc(OC)c1OC (centres undefined),inactive,–
COc1ccc(N2CCN(C(=S)Nc3cc(C)cc(C)c3)CC2)cc1,inactive,–
CN[C@H]1[C@@H](O[C@@H]2[C@H](O[C@@H]3[C@@H](O)[C@@H](O)[C@@H](N=C(N)N)[C@@H](O)[C@@H]3N=C(N)N)O[C@H](C)[C@@]2(O)C=O)O[C@@H](CO)[C@@H](O)[C@H]1O,–,1.07% [at 25.6 µM]
Cc1noc(C)c1C(=O)N1CCC2(CCCN(C(c3ccccc3)c3ccccc3)C2)CC1,2 µM (active),–
O=C(OCC(=O)c1cccs1)c1cccc(C(=O)OCC(=O)c2cccs2)n1,4.47 µM (active),–
NCC(=O)N[C@H](CO)C(=O)O (H-Gly-[dS]-OH),–,6.25% [at 11.4 µM]
O=C(Nc1ccccc1C(=O)O)c1ccc2ccccc2n1,inactive,–
COc1ccc(-c2cc3ccccc3n2CC(O)CNCCO)cc1 (centres undefined),0.562 µM (active),–
COc1ccc(-c2cc(C(F)(F)F)nc(SCc3cccc(C(=O)O)c3)n2)cc1,inactive,–
O=C(O)/C=C\C(=O)Nc1cccc2c1-c1ccccc1C2=O,–,10.1% [at 11.4 µM]
C[C@@H]1C[C@H]2[C@H]3C[C@@H](F)C4=CC(=O)C=C[C@]4(C)[C@@]3(Cl)[C@@H](O)C[C@@]2(C)[C@@H]1C(=O)COC(=O)C(C)(C)C,inactive,–
CCN(CC(=O)Nc1ccc2c(c1)OCCO2)C(=O)c1cccc(S(=O)(=O)N2CCOCC2)c1,inactive,–
COCCn1c(=S)[nH]c2cc(C(=O)NC(C)C)ccc2c1=O,inactive,–
CC(C)OCCCN1CN(S(=O)(=O)c2cccc(Cl)c2)c2nc3ccccc3nc21,inactive,–
FC(F)(F)c1cnc(/C=C/Nc2ccccc2Cl)c(Cl)c1,inactive,–
CC(C)NC(=O)N1CCN(c2ccncc2S(=O)(=O)N2CCOCC2)CC1,inactive,–
Cc1cccc(OCC(=O)N2CCC(N3CCCCCC3)CC2)c1,4.47 µM (active),–
Clc1ccc(CO[C@@H](Cn2ccnc2)c2ccc(Cl)cc2Cl)cc1,0.2 µM (active),–
O=C1CCCN1CC(CN1CCOCC1)Sc1nnnn1-c1ccccc1 (centres undefined),inactive,–
CC(C)NC(=O)N1CCC2(CC1)CCN(C(=O)c1ccco1)CC2,inactive,–
Cc1cccc(CNc2ncncc2-c2ccc(C(=O)N(C)C)cc2)c1,inactive,–
CO/N=C(\C(=O)N[C@@H]1C(=O)N2C(C(=O)O)=C(COC(C)=O)CS[C@@H]12)c1csc(N)n1,inactive,–

Compound,AC50,"activity, negative = inhibition"
COc1cccc(-c2cc3nc(-c4ccccc4)cc(N4CCC5(CC4)OCCO5)n3n2)c1,inactive,–
CCCCc1c2ccccc2nc2[nH]c3ccccc3c12,inactive,–
CC(=O)SC[C@@H](Cc1ccccc1)C(=O)NCC(=O)OCc1ccccc1,0.316 µM (active),–
CNc1ncncc1-c1ccccc1OC,inactive,–
c1ccc2c3c([nH]c2c1)[C@@H]1[C@H]2CC[C@H]([C@H]4CCCN[C@H]42)N1CC3,7.94 µM (active),–
CCN(CC)CCOc1ccc(/C(=C(\Cl)c2ccccc2)c2ccccc2)cc1,5.01 µM (active),–
CCc1c(C)sc(NC(=O)OC)c1C(N)=O,inactive,–
CN=C(N)/N=C(\N)Nc1cc2ccccc2c2ccccc12,1.58 µM (active),–
CN(C)CC[C@@H](c1ccccc1)c1ccccn1,inactive,–
COc1ccc(CNC(C)(C)C)cc1Cl,inactive,–
O=C(c1coc2ccccc2c1=O)N1CCN(c2cccc(C(F)(F)F)c2)CC1,inactive,–
Cc1ccccc1-c1nc(Nc2ccncc2)c2ccccc2n1,inactive,–
O=C1C(O)=C(O)C(=O)C(O)=C1O,inactive,–
Cn1c(=O)c(-c2cccs2)nc2cnc(N3CCNCC3)nc21,inactive,–
CC1=NN(c2ccccc2)C(=O)C1C(=O)c1ccc(Cl)cc1 (centres undefined),inactive,–
NS(=O)(=O)c1cc(C(=O)O)c(O)c2ccccc12,–,0.979% [at 11.4 µM]
CC(=O)C1=C(NC(=O)c2ccc(F)cc2)CC2C1C2(C)C (centres undefined),inactive,–
OCCN1CCN(c2nc(N3CCCCC3)nc(N3CCCCC3)n2)CC1,inactive,–
CC(C)(C)N1C(=O)[C@H]2[C@@H]3[C@H](O)C=CC(=O)[C@H]3CC[C@H]2C1=O,–,7.58% [at 11.4 µM]
N=C(N)N1CCc2ccccc2C1,inactive,–
C/C(=N\OC(=O)c1cccc(C)c1)c1sc(-c2ccccc2)nc1C,inactive,–
O=C(CNCCO)N1CCc2ccccc21,inactive,–
O=C(OCC1CC(c2ccccc2)=NO1)c1ccc(Cl)cc1 (centres undefined),inactive,–
CC[N+](C)(CC)CCN1C(=O)c2ccccc2S1(=O)=O,–,-3.94% [at 11.4 µM]
CS(=O)(=O)N1N=C(c2ccc(Br)cc2)CC1c1ccc2c(c1)OCO2 (centres undefined),0.631 µM (active),–
CS(=O)(=O)Nc1cccc(-c2nc(Nc3ccccc3)c3ccccc3n2)c1,10 µM (active),–

Compound,AC50,"activity, negative = inhibition"
CCN1CCc2c(sc(N)c2C(N)=O)C1,inactive,–
Cc1ccc(NC(=S)NCCN2CCOCC2)cc1C,inactive,–
Nc1ncnc2c1cnn2-c1ccccc1,inactive,–
C[C@@H]1/C=C\CC(=O)OC[C@H](C)C(=O)N2CCC[C@@H]2C(=O)OC1,–,7.63% [at 11.4 µM]
CS(=O)(=O)Nc1cccc(-c2nc(Nc3ccncc3)c3ccccc3n2)c1,20 µM (active),–
O=C(O)C1=CCCNC1,inactive,–
O=C(O)CC(O)C(=O)O (centres undefined),inactive,–
CCn1c(SCc2cccc(C)c2)nnc1-c1ccc(C)cc1,inactive,–
COc1ccc(CNc2ncncc2-c2ccccc2CN(C)C)c(OC)c1,2.51 µM (active),–
COc1ccc(C2N=C(N)N=C(N)N2c2ccccc2OC)cc1OC (centres undefined),7.08 µM (active),–
COCC(=O)N1CCC2(CC1)CN(Cc1ccccc1OC)C2,inactive,–
COc1ccc(-c2cc(C(F)(F)F)n3ncc(C(=O)NCC4CCCO4)c3n2)cc1OC (centres undefined),inactive,–
O=C(NOC(=O)c1cc(Br)ccc1Cl)c1cccs1,inactive,–
CC(=O)c1cc2c(cc1NC(=O)CCCC(=O)O)OCO2,inactive,–
CC(CP(=O)(O)O)NC(=O)Cc1ccccc1 (centres undefined),inactive,–
CC(=O)OCC(=O)[C@@]1(O)CC[C@@H]2[C@H]3CCC4=CC(=O)C=C[C@]4(C)[C@]3(F)[C@@H](O)C[C@@]21C,inactive,–
CC(=O)N(CC(O)CN(C(C)=O)c1c(I)c(C(=O)NC[C@@H](O)CO)c(I)c(C(=O)NC[C@@H](O)CO)c1I)c1c(I)c(C(=O)NC[C@@H](O)CO)c(I)c(C(=O)NC[C@@H](O)CO)c1I,inactive,–
O=C(Nc1cccc(-c2nc3ccccc3s2)c1)c1ccc2c(c1)OCO2,0.1 µM (active),–
O=c1cc(O)cc(/C=C\c2ccc(O)c(O)c2)o1,inactive,–
CC(C)(C)c1ccc(NS(=O)(=O)c2ccc(N)cc2)cc1,–,18.9% [at 11.4 µM]
O=C(N/N=C/c1ccc([N+](=O)[O-])s1)c1ccccc1Br,inactive,–
CCOC(=O)C1=C(N)Oc2ccc(Br)cc2[C@@H]1[C@@H](C#N)C(=O)OCC,inactive,–
C=CCn1c(=O)c(C(=O)NCCN(CC)CC)c(O)c2ccccc21,4.47 µM (active),–
CCOc1ccc(NC(=S)N(Cc2ccc(N(C)C)cc2)Cc2ccco2)cc1,8.91 µM (active),–
O=C(CS(=O)c1cccc(C(F)(F)F)c1)Nc1ccccc1Cl (centres undefined),inactive,–
Cc1cc(C(=O)OCC(=O)NCCC(C)C)c2ccccc2n1,inactive,–

Compound,AC50,"activity, negative = inhibition"
COc1ccc(C(=O)N2CCC3(CC2)CN(C(=O)Nc2ccccc2)C3)cc1,inactive,–
COc1ccc(NC(=O)COC(=O)Cn2c(C)nc3ccccc32)cc1OC,inactive,–
N[C@@H](Cc1cc(-c2ccc(Cl)cc2Cl)cc(CP(=O)(O)O)c1O)C(=O)O,inactive,–
CCOc1ccc(CSC(CC(=O)O)C(=O)O)cc1 (centres undefined),inactive,–
Cc1ccc(C)c(NC(=O)Cn2c([N+](=O)[O-])cnc2C)c1,inactive,–
Cc1ccc(CSc2nnc(C(F)(F)F)n2Cc2ccc(F)cc2)cc1,inactive,–
NC1(C(=O)O)C[C@@H](C(=O)O)[C@H](C(=O)O)C1,inactive,–
Cc1nc2c3cnn(-c4ccc(C)c(C)c4)c3ncn2n1,inactive,–
O=C(Cc1ccc(Br)cc1)OCC(=O)c1ccc2c(c1)OCCO2,inactive,–
CN(Cc1ccco1)c1ncnc2ccc(-c3ccccc3C#N)cc12,15.8 µM (active),–
CC(=O)OCc1nc2ccccc2s1,inactive,–
CCOc1nc(NCCc2ccc(OC)c(OC)c2)nc(NC(C)(C)CO)n1,inactive,–
CC(C)C[C@H]1C(=O)N2CCC[C@@H]2[C@]2(O)O[C@](NC(=O)[C@H]3C=C4c5cccc6[nH]c(Br)c(c56)C[C@H]4N(C)C3)(C(C)C)C(=O)N12,inactive,–
CC(C)NC(=O)CC(=O)N/N=C/c1ccc(F)cc1,inactive,–
Cn1c(=O)c2[nH]cnc2n(C)c1=O,inactive,–
COc1ccc(-n2c(=O)c(-c3ccc(F)c(F)c3)nc3cncnc32)cc1,inactive,–
CS/C(N)=N/N=C/c1ccc([N+](=O)[O-])cc1,inactive,–
CNC(=O)/C=C1\NC(C)(C)Cc2c1ccc1ccccc21,14.1 µM (active),–
N#C/C(=C\c1ccc(N2CCCC2)c([N+](=O)[O-])c1)c1nc2ccccc2[nH]1,0.631 µM (active),–
O=C(/C(=C/c1ccc(Cl)cc1)c1nc2ccccc2[nH]1)c1ccccc1,inactive,–
C/C(=N/Nc1ccc2ccccc2n1)c1ccccc1O,0.794 µM (active),–
CCOc1ccc(Cl)cc1CNCCNCC(C)O (centres undefined),3.16 µM (active),–
O=C(NCC1COc2ccccc2O1)C1CCN(S(=O)(=O)c2cccc3nsnc23)CC1 (centres undefined),3.55 µM (active),–
CSc1ccc2nnc(-c3cccc(F)c3)n2n1,inactive,–
COc1ccc(N2CCN(C(=S)Nc3cccc(C)c3)CC2)cc1,inactive,–
Cc1ccc(C)c(N2CCN(C(=O)C3CCN(S(=O)(=O)c4cccc5nsnc45)CC3)CC2)c1,inactive,–
